Data taken from the supplement of paper PMC12636033.
± gives the standard deviation of the averaged measurements. The full ranking holds about 33,000 sequences; the median of “E-score (rank enrichment, -0.5 to 0.5)” is about -0.0075, and the highest 2% start at about 0.23. The sample holds the highest values, similar sequences and a random draw of the others, so the mix is not that of the screen.

Each sequence was assayed on WT Max(13-93) synthetic (M65Nle) (assay: PBM 8-mer E-score (E-score (rank enrichment, -0.5 to 0.5)); higher = stronger preferential binding).
Method: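 Protein binding microarray (universal PBM chip covering all 10-mers in fixed probe flanks) with chemically synthesized human Max(13-93) bHLH-LZ analogs (not full-length Max) bearing noncanonical residues (hArg, Tha, Aib, Nle at 65) and aromatic Cys staples. Read-out per 8-mer (and its reverse complement): E-score (rank-based enrichment, -0.5 to 0.5) and Z-score of median probe intensity.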

Row | Sequence | PBM 8-mer E-score
1 | ACGTGTGA | 0.192 ± 0.054
2 | TGTATACA | 0.307 ± 0.074
3 | GGCAAGAA | 0.127 ± 0.016
4 | ATATTATC | 0.138 ± 0.011
5 | GTTAAATA | 0.257 ± 0.1
6 | ATATAAAA | 0.257 ± 0.14
7 | GATGTGGC | -0.117 ± 0.057
8 | CACAGGTA | 0.11 ± 0.061
9 | AATGAATT | 0.128 ± 0.086
10 | GACCATGA | -0.0818 ± 0.059
11 | CGCCCGGA | -0.201 ± 0.068
12 | CACGTGTC | 0.4823 ± 0.0015
13 | TCTTACCA | -0.0372 ± 0.041
14 | ACTGTCCC | 0.1452 ± 0.001
15 | ACAAAAAA | 0.251 ± 0.016
16 | CCCGCCCG | 0.025 ± 0.078
17 | ACAGCAGA | -0.0839 ± 0.019
18 | AACGTAAT | 0.248 ± 0.037
19 | TAACGTGA | 0.125 ± 0.039
20 | ATATGTTG | 0.0792 ± 0.065
21 | CATAATAG | 0.241 ± 0.027
22 | ACCGTAAT | -0.00988 ± 0.068
23 | AGATGTAT | 0.158 ± 0.0099
24 | AATAATGT | 0.173 ± 0.097
25 | GCGGCAAC | -0.106 ± 0.026

Row | Sequence | PBM 8-mer E-score
26 | GCTGCAGA | -0.00761 ± 0.073
27 | ATGGAACC | -0.166 ± 0.054
28 | CAGTGATG | 0.0281 ± 0.13
29 | GACCATCA | -0.057 ± 0.034
30 | ACACTAGG | -0.0884 ± 0.012
31 | ACAAAAAT | 0.111 ± 0.084
32 | GATGCATA | 0.0327 ± 0.027
33 | ATCAATTA | 0.225 ± 0.04
34 | ACGCCAGT | -0.159 ± 0.098
35 | GTATGTAA | 0.288 ± 0.0084
36 | GTGTTAAC | 0.0845 ± 0.082
37 | ATGCATCG | 0.0483 ± 0.15
38 | ATGACAGG | 0.0387 ± 0.051
39 | ACCATGTA | 0.162 ± 0.065
40 | AAGGTTGA | 0.14 ± 0.0094
41 | CGGACGAG | -0.203 ± 0.017
42 | AAATGTGT | 0.224 ± 0.085
43 | GTCCTTAA | 0.063 ± 0.0053
44 | CCATGGTC | 0.0328 ± 0.1
45 | ACATGTTC | 0.246 ± 0.016
46 | TACGCCAA | 0.0646 ± 0.021
47 | ATTTGTTA | 0.0868 ± 0.01
48 | AGTATAAA | 0.109 ± 0.12
49 | CTGATCAG | -0.107 ± 0.14
50 | GTTTGATA | 0.157 ± 0.13

Row | Sequence | PBM 8-mer E-score
51 | AGCCGCTA | -0.263 ± 0.022
52 | ACATGCGC | 0.0958 ± 0.095
53 | ACATATAT | 0.244 ± 0.04
54 | GAGTCTTA | -0.0474 ± 0.024
55 | ACGCGTGG | 0.212 ± 0.03
56 | GTGGACAA | 0.236 ± 0.0099
57 | GCTCACTA | 0.105 ± 0.0026
58 | CTATGTCA | 0.0959 ± 0.026
59 | CGCGGCCA | -0.0571 ± 0.036
60 | CGTGTATA | 0.266 ± 0.0089
61 | CCAAGCAC | 0.139 ± 0.07
62 | GAAGTTCC | -0.122 ± 0.051
63 | CAATAATG | 0.0933 ± 0.042
64 | CTATGATA | -0.00697 ± 0.0076
65 | ATAAAACG | 0.163 ± 0.16
66 | ACCCAGCT | -0.00912 ± 0.022
67 | CGCATGCC | 0.141 ± 0.068
68 | AAGGAGCC | -0.118 ± 0.072
69 | ACGAAGTG | 0.00194 ± 0.018
70 | ATTGTCTA | 0.26 ± 0.005
71 | ATGTGTTA | 0.275 ± 0.015
72 | ACTACCAT | 0.0905 ± 0.098
73 | ATGAACCA | 0.145 ± 0.06
74 | CAAATAGC | 0.0495 ± 0.0037
75 | ACATATAC | -0.00226 ± 0.03

Row | Sequence | PBM 8-mer E-score
76 | AGATGTAG | 0.0391 ± 0.11
77 | GAACCAAC | 0.0313 ± 0.051
78 | CATCTTCG | -0.0197 ± 0.078
79 | CATGCATA | 0.242 ± 0.064
80 | GATAATGA | 0.125 ± 0.072
81 | CGCTTCCC | -0.0261 ± 0.049
82 | AGAATAAG | -0.0395 ± 0.13
83 | TATATAAA | 0.196 ± 0.099
84 | GGTTTCAA | 0.077 ± 0.0057
85 | GCCTCGAA | -0.199 ± 0.015
86 | CACATCCG | -0.176 ± 0.045
87 | CAAGTATA | 0.0775 ± 0.011
88 | AATATGTG | 0.273 ± 0.036
89 | AACACGCC | 0.0311 ± 0.14
90 | AACGGTAT | 0.0275 ± 0.051
91 | AAACATGC | 0.248 ± 0.021
92 | CGCATCAG | -0.138 ± 0.15
93 | TCTAATAA | 0.272 ± 0.069
94 | CCCAATGA | 0.0385 ± 0.031
95 | AATACGGT | -0.059 ± 0.026
96 | ACAATGAC | 0.0383 ± 0.055
97 | AGATACAT | 0.245 ± 0.022
98 | CGGCATGC | 0.124 ± 0.05
99 | TGTAAACA | 0.237 ± 0.079
100 | CCTGTTGC | 0.0294 ± 0.077

Row | Sequence | PBM 8-mer E-score
101 | CCGCGTGA | 0.172 ± 0.0086
102 | ATTCGGGA | -0.128 ± 0.12
103 | CCATGTGA | 0.308 ± 0.0086
104 | CCGTTCAC | -0.15 ± 0.0062
105 | CCTAGTCA | -0.0758 ± 0.01
106 | CGAGGCCG | -0.243 ± 0.075
107 | CGCAATAG | -0.129 ± 0.02
108 | TTGCTAAA | -0.0675 ± 0.037
109 | AATAATTC | 0.0855 ± 0.084
110 | AATCATTA | 0.223 ± 0.072
111 | AAACATAT | 0.144 ± 0.0056
112 | AAGAAGGG | 0.213 ± 0.0093
113 | GATAGGTA | 0.24 ± 0.073
114 | AGTGTGTA | 0.101 ± 0.012
115 | CGGATGAC | 0.00616 ± 0.15
116 | AATGTGGG | 0.18 ± 0.032
117 | AACAATAG | -0.112 ± 0.17
118 | ATCACGCC | 0.0823 ± 0.14
119 | AGCGTGTA | 0.11 ± 0.018
120 | ACATGGAG | 0.198 ± 0.015
121 | ATGCCCGC | 0.00379 ± 0.056
122 | GAAATACA | -0.0415 ± 0.044
123 | CATCGAGA | -0.0265 ± 0.036
124 | AGCATGTA | 0.238 ± 0.019
125 | CTAATGGA | -0.125 ± 0.0031

Row | Sequence | PBM 8-mer E-score
126 | AAGCGGGT | -0.0582 ± 0.061
127 | CGAGGAAA | 0.0336 ± 0.072
128 | GGATGTTA | 0.0759 ± 0.064
129 | CGCGTGCA | 0.285 ± 0.03
130 | ATCAACAG | 0.106 ± 0.018
131 | AATAAAAA | 0.256 ± 0.11
132 | ATATTAAT | 0.274 ± 0.059
133 | ACCACGCG | 0.361 ± 0.016
134 | AATATATG | 0.251 ± 0.011
135 | CTCCCAGA | -0.18 ± 0.049
136 | AGGGCGTA | 0.122 ± 0.028
137 | TGAGCTCA | -0.206 ± 0.065
138 | AAATGGTG | -0.0479 ± 0.077
139 | GTCGGTCA | -0.151 ± 0.14
140 | ATAACGTG | 0.261 ± 0.046
141 | TTGGACAA | 0.137 ± 0.038
142 | CATAACAC | 0.236 ± 0.016
143 | AAGGAGGA | -0.0623 ± 0.0073
144 | ACGTGTAC | 0.354 ± 0.014
145 | ACTCGGTG | -0.111 ± 0.026
146 | ATATGACC | -0.0408 ± 0.015
147 | AGTAGCTA | 0.178 ± 0.057
148 | ACAAAATC | 0.106 ± 0.0076
149 | AAACTACT | 0.232 ± 0.034
150 | GTGGTTTA | 0.179 ± 0.053

Row | Sequence | PBM 8-mer E-score
151 | AAGACACG | 0.246 ± 0.021
152 | CACATGAC | 0.317 ± 0.0056
153 | ATAACACA | 0.181 ± 0.095
154 | ATGACCTC | 0.0149 ± 0.085
155 | ATCCGAAA | -0.03 ± 0.061
156 | GCTACTTA | 0.0733 ± 0.061
157 | AGCGATGA | -0.182 ± 0.065
158 | CTGAGATA | -0.222 ± 0.091
159 | GGTTTGAA | 0.145 ± 0.0079
160 | CGATTAGC | -0.18 ± 0.11
161 | GTACCAAA | 0.104 ± 0.08
162 | CCGACACA | -0.052 ± 0.075
163 | ACTTGGTC | 0.0597 ± 0.089
164 | AAGGCGAT | 0.0502 ± 0.11
165 | AATAATTA | 0.237 ± 0.058
166 | CAGAGCGA | -0.0911 ± 0.044
167 | AAGCTGGA | -0.0702 ± 0.12
168 | ACCCGAAC | -0.0582 ± 0.096
169 | ACTATATC | 0.21 ± 0.015
170 | ATAGGTAA | 0.0523 ± 0.015
171 | ATATTCTC | 0.189 ± 0.055
172 | AACGAGAT | -0.133 ± 0.092
